From PubChem
Cycloheximide cs = affects cycloheximide protein synthesis inhibition readout, counter-screen | 12% of 300,000 active | max response, % | AID 2314 | cell reporter, cycloheximide protein synthesis inhibition counterscreen; in the data active = max response mostly above about 13%, no sharp cut-off; inactive = mostly below about 14%; also: read at 38.3 µM for the half of the compounds with a filed dose; 0% is about no effect
Shiga toxin inh = inhibitors of Shiga toxin in Vero cells; Vero cells, Shiga toxin protein synthesis inhibition reporter; inhibition, % at 38.7 µM; 9.2% of 290,000 active; AID 2315; in the data active = inhibition mostly above about 28%, no sharp cut-off; inactive = mostly below about 43%; also: 0% is about no effect
LASV entry inh = inhibitors of Lassa virus binding or cell entry; Potency, µM (top dose mostly 37.9 µM), for inactives: at the top dose activity change, negative = inhibition, actives largely listed as inhibitors; 1.2% of 300,000 active; AID 540256; Lassa virus pseudotype entry inhibition, cell reporter; calls by dose curve; tested in HEK293 cells; also: potency is read from the fitted curve at half-maximal effect; % is scaled to controls: 0 for no effect and ±100 for the full control effect; nearly all actives have a fitted effect of over 50% in size
AMA1-RON2 inh = inhibitors of Plasmodium falciparum AMA1-RON2 interaction; AlphaScreen AMA1-biotinylated RON2 peptide binding; Potency, µM (series often up to 58.2 µM), for inactives: top-dose activity change, negative = inhibition, most hits filed as inhibitors; 0.2% of 360,000 active; active = well fitted inhibition curve with a large enough effect; inconclusive = small, poorly fitted or top-dose-only effect; inactive = no such curve, though single readings can be large or run the other way;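 also: potency is read from the fitted curve at half-maximal effect; 0% = vehicle wells and -100% = peptide control; nearly all actives have a fitted effect of over 45% in size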
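AMA1 (3D7) with his tag at 25 nM final met compounds first, then biotinylated RON2 peptide at 25 nM; detection used donor plus acceptor beads, 10 µg/mL apiece, read by AlphaScreen after 30 min at room temperature.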
Marburg entry inh = Marburg virus entry inhibition; Potency, µM (series often up to 37.8 µM), inactives show top-dose activity change, negative = inhibition, usual class: inhibitors; AID 540276; 1.8% of 300,000 active; Marburg virus pseudotyped entry inhibition, cell reporter; calls by dose curve; tested in HEK293 cells; also: potency is read from the fitted curve at half-maximal effect; % is scaled to controls: 0 for no effect and ±100 for the full control effect
The depositor's hits bear a star; ? = inconclusive; · = no result given; + = active, no number; [ ] = remark or other dose. Many of the other results were omitted from the sample, so hits are more common in it than they were.

SMILES	Cycloheximide cs	Shiga toxin inh	LASV entry inh	AMA1-RON2 inh	Marburg entry inh
Cn1c(SCc2nc3ccccc3[nH]2)nnc1-c1cccnc1	14.0	31.2	-1.8%	13.1%	?
CN(C)C(=O)CCc1nc(-c2ccc(C(C)(C)C)cc2)no1	43.8*	123.3*	?	-0.3%	?
CCCCNC(=S)Nc1cc([N+](=O)[O-])ccc1C	1.4	13.3	-1.9%	12.8%[11.6 µM]	?
CCCCCCCCc1nnc(N)s1	11.9*	6.8	?	-5.3%	?
Cc1ccc2nc(NC(=O)c3ccco3)sc2c1	29.6*	14.9	1µM*	5.5%	4.47µM*
CC1=CC(=O)C(C(C)=Nc2cccc(Cl)c2)C(=O)O1 (stereo not drawn)	·	·	5.5%[46.1 µM]	-4.1%	17.9%[46.1 µM]
CCOC(=O)c1ccc(NC(=O)CC[C@@H](CC)C(=O)O)cc1	·	·	·	·	3.2%
COCCN(C(=O)COC(=O)CCC1CCCC1)c1c(N)n(Cc2ccccc2)c(=O)[nH]c1=O	·	·	13.6%	-8.1%	5.7%[46.1 µM]
COC(=O)N[C@@H](C=Cc1ccccc1)C[N+](=O)[O-]	·	·	·	·	7.3%[14.2 µM]
CN(C)CCN(C(=O)c1cccs1)c1nc2cc3c(cc2s1)OCCO3	51.3*	82.0	3.2%	-24.7%	-6.6%
CCC(C)(C)C1CCC(=NNC(=O)c2ccoc2C)CC1 (stereo not drawn)	56.3*	69.3*	-0.9%	9.2%	?
CCOC(=O)C1(Cc2ccc(OC)cc2)CCN(C(=O)c2ccoc2C)CC1	11.2*	20.6	·	-3.2%	·
COc1ccc(CNC(=O)/C=C\c2ccc3[nH]cc(CCN(C)C)c3c2)cc1	·	·	·	·	35.5µM*
CCN(c1ccccc1)S(=O)(=O)c1ccc(F)cc1C	1.3	-2.0	-9.1%	-4.6%	-23.0%[46.1 µM]
CC(=O)Nc1ccc(N(C(=O)Cc2cccs2)C(C(=O)NC2CCCC2)c2ccncc2)cc1 (stereo not drawn)	-4.9	-7.6	-12.4%	-15.9%	12.1%[46.1 µM]
CC1CCN(C(=O)CN2CCSc3ccccc32)CC1	·	·	-5.1%[46.1 µM]	·	·
O=C1[C@H]2[C@H]3[C@H](O)[C@H](O)C/C(=N\OCc4ccccc4)[C@@H]3CC[C@H]2C(=O)N1C1CCCCC1	·	·	·	·	-13.6%[14.2 µM]
O=C(CSc1ccc(-c2ccccc2)nn1)c1cccs1	28.1*	54.9	17.7%	1.8%	?
COc1cccc(C2=N/C(=C\N(C)C)C(=O)O2)c1	34.2*	93.8	2.7%	-12.8%	?
CN(C)S(=O)(=O)c1cc(NC(=O)COC(=O)Cc2cccc3ccccc23)ccc1Cl	-0.7	-17.1	?	-2.4%	-5.2%
COC(=O)CNC(=O)c1ccc(C)s1	-11.2	-9.9	-17.2%	-9.9%	4.6%
O=C(CC(=O)NC1CCCCC1)N/N=C/c1ccccc1[N+](=O)[O-]	29.3*	46.6*	0.4%[46.1 µM]	-1.1%	10.5%[46.1 µM]
CCOC(=O)c1nc(NCc2ccccc2)c2ccccc2n1	40.2*	116.5*	·	18.4%	4.5%[46.1 µM]
Cc1ccc2cc(CN(CC(C)C)S(=O)(=O)c3cccc4nonc34)c(=O)[nH]c2c1	-10.8	-6.8	·	-2.0%	·
O=C1C2C3C=CC(C4CC34)C2C(=O)N1/N=C/c1c[nH]c2ccccc12 (stereo not drawn)	46.3*	114.6*	5.0%[46.1 µM]	-9.2%	?
SMILES	Cycloheximide cs	Shiga toxin inh	LASV entry inh	AMA1-RON2 inh	Marburg entry inh
Cc1cc(/C=C(/C#N)c2nc3ccccc3[nH]2)c(C)n1-c1cccc([N+](=O)[O-])c1	32.4*	37.3*	10µM*	-24.2%	?
CCc1noc(C)c1C(=O)N1CCN(S(=O)(=O)c2ccc(Br)cc2Cl)CC1	·	·	?	-5.6%	?
Cc1nc2ccc(Cl)cc2nc(C)/c1=N\O	27.7*	50.5	?	0.7%	7.6%
CCOC(=O)C1=C(O)CSC1=Nc1ccccc1	-3.3	-12.1	1.9%	5.8%	11.0%
CCCC12CN3CCN(CC(C3)/C1=N\NC(=O)c1ccccc1N)C2	24.9*	37.9*	-0.7%	2.6%	?
Brc1cccc(-c2n[nH]c(-c3ccccc3)n2)c1	64.4*	146.0*	-7.2%	-4.7%	-23.5%
Nc1nc(Cl)cc(NCCc2ccc(O)cc2)n1	15.2	26.0	0.4%[46.1 µM]	-3.3%	-13.3%[46.1 µM]
Cc1ccc(OCc2nc3ccccc3[nH]2)cc1	61.4*	56.5*	?	38.9%	?
C=CCc1c(C)nc(-c2ccccc2)nc1N/N=C(\C)c1ccccc1	12.0*	20.8	5.5%	3.6%	0.0%
O=[N+]([O-])c1ccc(NCc2ccccn2)nc1	15.9*	47.4*	?	-15.1%	?
COc1cccc(NC(=O)c2sc3nc(N4CCOCC4)c4c(c3c2N)CCCC4)c1	24.9*	29.7*	·	0.0%	·
